Assay outcomes deposited in PubChem BioAssay by several laboratories.
V-ATPase pHluor = alters yeast V-ATPase proton transport | S. cerevisiae, pHLuorin cytosolic pH fluorescence | response, % at 10 µM | 0.37% of 350,000 active; in the data active = response mostly above about 7.3%, no sharp cut-off; inactive = mostly below about 5.4%; also: actives read high
PG9 binder = PG9 antibody binding by small molecule | TR-FRET gp120-PG9 antibody binding | AID 624416 | 0.43% of 360,000 active | inhibition, % at 6.7 µM; in the data active = inhibition above about 8.5%
NPR2 activator = GC-B (human) receptor activation | P20594 | 0.11% of 370,000 active | HEK293-GC-B cells, CNP EC30, cGMP TR-FRET; 0% at EC30 CNP, 100% saturating CNP | activation, % at 10 µM;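 active = activation at 10 µM reaching about 35% in either raw or pattern-adjusted values, limit read from the data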
NPR1 activator = GC-A (human) enzyme activation; activation, % at 10 µM; HEK293 GC-A cells, cGMP TR-FRET, EC30 ANP; 0% at EC30 ANP, 100% saturating ANP; 0.14% of 370,000 active; P16066; in the data active = activation above about 40%
Target sequence (P16066 whole entry, looked up): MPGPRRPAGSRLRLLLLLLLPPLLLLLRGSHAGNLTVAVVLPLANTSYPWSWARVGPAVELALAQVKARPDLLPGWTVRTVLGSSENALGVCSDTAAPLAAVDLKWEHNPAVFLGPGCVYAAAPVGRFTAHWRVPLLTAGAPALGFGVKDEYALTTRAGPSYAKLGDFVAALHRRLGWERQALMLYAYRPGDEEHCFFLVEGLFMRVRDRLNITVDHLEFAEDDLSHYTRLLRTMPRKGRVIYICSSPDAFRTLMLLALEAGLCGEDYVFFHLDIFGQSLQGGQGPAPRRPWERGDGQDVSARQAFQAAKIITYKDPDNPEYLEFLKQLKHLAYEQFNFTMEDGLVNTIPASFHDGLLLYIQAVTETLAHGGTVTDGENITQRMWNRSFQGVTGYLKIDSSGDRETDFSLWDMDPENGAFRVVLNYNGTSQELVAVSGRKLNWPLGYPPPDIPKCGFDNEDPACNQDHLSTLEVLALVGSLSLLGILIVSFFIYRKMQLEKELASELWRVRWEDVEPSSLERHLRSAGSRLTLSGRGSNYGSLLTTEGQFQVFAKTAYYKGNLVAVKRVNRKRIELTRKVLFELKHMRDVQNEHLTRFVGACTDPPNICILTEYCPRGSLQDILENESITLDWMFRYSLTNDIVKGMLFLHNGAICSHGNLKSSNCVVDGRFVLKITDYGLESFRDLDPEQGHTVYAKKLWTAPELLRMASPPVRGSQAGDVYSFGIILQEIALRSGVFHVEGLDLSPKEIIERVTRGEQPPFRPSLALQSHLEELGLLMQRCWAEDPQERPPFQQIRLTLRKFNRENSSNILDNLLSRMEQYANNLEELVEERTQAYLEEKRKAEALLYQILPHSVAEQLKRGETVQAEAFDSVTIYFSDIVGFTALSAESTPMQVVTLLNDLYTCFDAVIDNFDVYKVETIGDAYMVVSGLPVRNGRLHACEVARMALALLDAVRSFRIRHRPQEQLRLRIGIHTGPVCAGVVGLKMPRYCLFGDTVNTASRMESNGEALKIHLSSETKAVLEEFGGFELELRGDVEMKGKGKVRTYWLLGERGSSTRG
Rev-erbA mod = modulates human Rev-erb alpha binding to DNA | Rev-erbα–FITC-DNA binding, fluorescence polarization, 90 min | activity, % at 10 µM | P20393 | 0.79% of 370,000 active | AID 1259318;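 active = activity above about 14%, limit read from the data; passing the limit was not always enough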
Rev-erbA confirm = Rev-erb alpha (human) modulation, hit confirmation; activation, % at 25 µM; Rev-erb alpha FITC-DNA binding, fluorescence polarization, 90 min; 61% of 3,000 active; shares compounds with Rev-erbA mod;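 active = activation at or above a set limit, or at least 3 SD above the negative control mean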
RORg DNA counter = counter-screen for Rev-erb alpha modulators: RORgamma DNA binding; shares compounds with Rev-erbA mod; purified RORgamma protein-FITC-DNA binding, fluorescence polarization; IC50, µM; 8% of 910 active; AID 1259320;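 active = Compounds whose fitted half-maximal concentration for disrupting protein-DNA binding is below 10 micromolar; the record names Rev-erb in its text, so the target is in doubt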
Of the large screens only hits and unclear results are named; the others gave an inactive call (follow-up assays come after a bar, where shown). Hits are enriched below; roughly 1.6% of the tested compounds scored in any of these assays.

CCSc1nc(C2CC2)cc(-c2cccs2)c1C#N	none
COc1ccc(C(=O)Nc2ccc3c(c2)C(=O)N(C)[C@H]2CC[C@H](CC(=O)NCC4CC4)O[C@@H]2CO3)cc1	Rev-erbA mod 30 (no result: V-ATPase pHluor, PG9 binder) | Rev-erbA confirm 18
CC(C)CN(C[C@@H](OP(=O)(O)O)[C@H](Cc1ccccc1)NC(=O)O[C@H]1CCOC1)S(=O)(=O)c1ccc(N)cc1	none (no result: V-ATPase pHluor, PG9 binder, NPR2 activator, NPR1 activator)
COC(=O)[C@]12C[C@H](CC(=O)N3CCSCC3)C(=O)N(Cc3ccco3)C1=C[C@H](COCc1ccccc1)O[C@@H]2C	none (no result: V-ATPase pHluor, PG9 binder)
CN1C(=O)c2cc(NC(=O)C3CC3)ccc2OC[C@H]2O[C@@H](CC(=O)NC3CCC3)CC[C@@H]21	none (no result: V-ATPase pHluor, PG9 binder)
CCOC(=O)/C(C#N)=C/Nc1cc(F)ccc1C	none
O=C(Cn1nnc(-c2ccc(N3CCOCC3)cc2)n1)c1cccc(F)c1	none (no result: V-ATPase pHluor, PG9 binder)
CCOC(=O)c1c(NC(=O)c2nc3n(n2)C(C(F)F)CC(C)N3)sc2c1CCCC2 (stereo unspecified)	Rev-erbA mod 22 | Rev-erbA confirm inactive
Cc1cc(/C=C2/C(=O)N(C)C(=S)N2C)c(C)n1C1CC1	none
O=C1c2ccc(-c3ccc(F)cc3OCc3ccccc3)cc2S(=O)(=O)c2cccc(C(=O)N3CCN(c4ncc(Cl)cc4Cl)CC3)c21	none
COc1ccc(C(C(=O)N(C)C2CCCC2)N(Cc2ccc(F)cc2)C(=O)c2sccc2Cl)cc1OC (stereo unspecified)	none (no result: V-ATPase pHluor, PG9 binder)
CCOC(=O)C1=C(N)Oc2cc(O)ccc2C1c1cccc(Cl)c1 (stereo unspecified)	none
COC(=O)[C@H]1C[C@@]2(c3ccccc3)c3ccccc3N[C@H]2N1	none (no result: V-ATPase pHluor, PG9 binder)
COc1ccc(-c2nnc(NC(=O)Cc3ccccc3)s2)c(OC)c1	Rev-erbA mod 41 | Rev-erbA confirm 19
O=C(Cn1c(=S)[nH]c2ccccc2c1=O)N1CCN(c2ccccc2)CC1	Rev-erbA mod 40 | Rev-erbA confirm 24
Clc1ccc(Sc2cnc3ccccc3n2)cc1	Rev-erbA mod 32 | Rev-erbA confirm 30
Cc1cc(O)c2c(-c3ccccc3)cc(=O)oc2c1	none
CCCCCCCCCCC[C@@H](C[C@H]1OC(=O)[C@H]1CCCCCC)OC(=O)[C@@H](CC(C)C)NC=O	none (no result: V-ATPase pHluor, PG9 binder, NPR2 activator, NPR1 activator)
CCCCCCNC(=O)C(C#N)c1nc2ccccc2nc1N1CCCC1 (stereo unspecified)	none
CCOc1ccccc1NC(=O)c1cnc2n(c1=O)CCS2	Rev-erbA mod 46 | Rev-erbA confirm 38 | RORg DNA counter inactive
CC(C)=CC(=O)O[C@@H]1Cc2c(ccc3ccc(=O)oc23)OC1(C)C	Rev-erbA mod 26 | Rev-erbA confirm 23
COc1ccc(-c2csc3nc(C(C)(C)C)oc(=O)c23)cc1OC	none
COc1ccc(C)c2sc(=NC(=O)c3cccc(N4C(=O)CCC4=O)c3)n(C)c12	Rev-erbA mod 42.5 | Rev-erbA confirm 23.5
COc1ccccc1Nc1nc2cc(C)ccc2cc1C#N	Rev-erbA mod 96 | Rev-erbA confirm inactive
c1ccc(Cn2c(SCC3CCC3)nnc2-c2cccnc2)cc1	none (no result: V-ATPase pHluor, PG9 binder)
CC[C@@H](CO)NCCN[C@@H](CC)CO	none (no result: V-ATPase pHluor, PG9 binder, NPR2 activator, NPR1 activator)
CC(C)CNC(=O)OCc1cn(Cc2ccccc2Cl)nn1	none (no result: V-ATPase pHluor, PG9 binder)
CCN1/C(=C/c2ccc3cc(C)cc(C)c3[n+]2CC)Sc2cc(C)ccc21	Rev-erbA mod 31 | Rev-erbA confirm 37 | RORg DNA counter inactive
C[C@H](NC(=O)c1ncn2c1C(=O)N[C@@H](C)C2)c1ccccc1	none
Cc1ccc(/C=N/c2sc(Cc3ccccc3)c(C)c2C(N)=O)o1	Rev-erbA mod 29.5 | Rev-erbA confirm inactive
CC(=O)c1ccc(N2CCN(C(=O)CCCn3c(=S)[nH]c4cc5c(cc4c3=O)OCO5)CC2)cc1	Rev-erbA mod 25 | Rev-erbA confirm inactive
C/C=C/C(=O)N1CCC(C(=O)NCC2COc3ccccc3O2)CC1 (stereo unspecified)	none (no result: V-ATPase pHluor, PG9 binder)
COc1ccc(-c2oc3ccc(-c4cc(OC)c(OC)c(OC)c4)cc3c2C(=O)c2ccc(OC)nc2)cc1	Rev-erbA mod 22 | Rev-erbA confirm inactive
COc1ccccc1NC(=O)c1sc2ncn(Cc3cccc(C)c3)c(=O)c2c1C	Rev-erbA mod 55 | Rev-erbA confirm 54 | RORg DNA counter 1.1
CCCn1c(N)c(C(=O)CSc2nc(C)nc3sc(C)c(C)c23)c(=O)[nH]c1=O	NPR1 activator 41, Rev-erbA mod 35 | Rev-erbA confirm 61 | RORg DNA counter inactive
CCC(=O)N=c1sc2c(OC)ccc(OC)c2n1C	Rev-erbA mod 46.9 | Rev-erbA confirm 29.7 | RORg DNA counter inactive
FC(F)(F)c1ccc(-c2csc(-c3ccno3)n2)cc1	none
O=[N+]([O-])c1cc([N+](=O)[O-])c(Oc2cccnc2Br)cc1NN1CCCCC1	Rev-erbA mod 16 | Rev-erbA confirm inactive
CC(=O)Nc1ccc(S(=O)(=O)n2cnc(C)c2)cc1	none
C=CCCC(=O)N[C@H]1CC[C@@]23CCCN2C(=O)CCC[C@H]3[C@H]1C	none (no result: V-ATPase pHluor, PG9 binder)
Cc1cccn2c(=O)c3cc(C(=O)N4COCC4(C)C)n(Cc4ccccc4)c3nc12	Rev-erbA mod 31 | Rev-erbA confirm inactive
CCOC(=O)/C(C#N)=C/Nc1ccsc1C(=O)OC	Rev-erbA mod 22 | Rev-erbA confirm inactive
CCc1cc2c(C)cc(C)cc2nc1SCC(=O)Nc1cc(C)on1	Rev-erbA mod 97.0 | Rev-erbA confirm 18.8
CC(=O)c1sc(NC(=O)Cc2c(F)cccc2Cl)nc1C	none
Cc1nc2ccc(NC(=O)c3ccc(F)cc3Cl)cc2c(=O)[nH]1	none (no result: V-ATPase pHluor, PG9 binder)
CC(C)CCSc1nc(N)c(C#N)cc1C#N	Rev-erbA mod 104 | Rev-erbA confirm 96 | RORg DNA counter inactive
CCOC(=O)c1c(NC(=O)CSc2nc3ccccc3s2)sc(C(C)=O)c1C	Rev-erbA mod 25 | Rev-erbA confirm 43 | RORg DNA counter inactive
O=C(O)CSc1nnc(-c2ccc3c(c2)OCO3)o1	none
O=C(Cn1nc(-c2ccccc2)c2ccccc21)Oc1ccccc1	none (no result: V-ATPase pHluor, PG9 binder)
CCN(CC)C(=O)c1ccc2c(=O)n(Cc3cccc(Br)c3)c(=S)[nH]c2c1	Rev-erbA mod 33 (no result: V-ATPase pHluor) | Rev-erbA confirm inactive
CCCCN(CCCC)c1nc2ccccc2nc1C(C#N)C(=O)NCCCOC (stereo unspecified)	Rev-erbA mod 69 | Rev-erbA confirm inactive
CCN(CC)C(=O)CSc1nnc(COc2ccc(OC)cc2)n1N	none
COc1ccc(/C=C2\SC(=S)N(CCCC(=O)Nc3cc(C)on3)C2=O)cc1OC	none
Cc1cc(NC(=O)CSc2nc3ccccc3c(=O)n2-c2ccccc2)no1	Rev-erbA mod 27 | Rev-erbA confirm inactive
